# Experimental data as given in PubChem BioAssay (NCATS).
# Records with an inconclusive call do not appear. The source made the active and inactive calls. Unless noted, calls come from the whole dose curve; as a rule, active = well fitted curve in the direction sought with a large enough effect; inconclusive = small, poorly fitted or top-dose-only effect, or another doubt; inactive = no such curve, though single readings can be large; an effect the other way counts as inactive or inconclusive.
# Assays:
# [1] = Primary qHTS for small molecule stabilizers of the endoplasmic reticulum resident proteome: Secreted ER Calcium Modulated Protein (SERCaMP) assay (AID 1508630); note: % is set by controls: 0 for no effect and ±100 for the full control effect
# How it was run: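 GLuc-SERCaMP-expressing SH-SY5Y cells, pretreated 16 h with compound, are challenged with thapsigargin to empty ER calcium stores; after 4 h, coelenterazine is added directly to the medium and luminescence is imaged.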
# [2] = qHTS assay to identify inhibitors of the type 1 interferon - major histocompatibility complex class I in skeletal muscle: Counter screen cell viability and HiBit confirmation (AID 1347412); settings: iHSKM muscle cells + IFN-b, HiBiT or CellTiter-Glo, 24 h; for activity change, negative = inhibition: at 45.9 µM (top of the series); note: potency is the fitted concentration of half-maximal effect; for activity change, negative = inhibition: % is set by controls: 0 for no effect and ±100 for the full control effect; for all read-outs here: nearly all actives have a fitted effect of over 60% in size
# How it was run: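 CRISPR HLA-B*08:01-HiBit immortalized human myoblasts (C25cl48) stimulated with 4 ng/ml IFN-beta and compounds (12-point 1:3, top 46 uM final) for 24 h at 37 C. Duplicate plates read by HiBit lytic luminescence or CellTiter Glo ATP.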
# [3] = Primary qHTS for inhibitors of nuclear receptor binding SET domain protein 2 (NSD2) in an isogenic RCH-ACV NSD2 p.E1099K mutant (9B) (AID 1645876); note: nearly all actives have a fitted effect of over 70% in size; note: potency is the fitted concentration of half-maximal effect
# [4] = Primary qHTS for inhibitors of nuclear receptor binding SET domain protein 2 (NSD2) in an RCH-ACV wild type WT cells (2C) (AID 1645877); note: potency is the fitted concentration of half-maximal effect; nearly all actives have a fitted effect of over 70% in size
# [5] = molecular target: Glutathione peroxidase 1 (Homo sapiens) (UniProt P07203); experiment: Primary qHTS Assay for Inhibitors of Recombinant Selenoprotein Glutathione Peroxidase 1 (GPX1) (AID 1845191); note: nearly all actives have a fitted effect of over 65% in size
# How it was run: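 Recombinant GPX1 (10 nM final) was preincubated with compound for 30 min at room temperature, then reacted with 1 mM GSH, 0.5 mM CHP, 0.5 mM NADPH and 100 nM glutathione reductase; NADPH fluorescence (340/450 nm) was read at 0 and 15 min.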
# [6] = molecular target: Phospholipid hydroperoxide glutathione peroxidase GPX4 (Homo sapiens) (UniProt P36969); experiment: Primary qHTS Assay for Inhibitors of Recombinant Selenoprotein Glutathione Peroxidase 4 (GPX4) (AID 1845192); settings: outcome: dose series up to 50 µM unless noted; note: nearly all actives have a fitted effect of over 65% in size; note: potency is the fitted concentration of half-maximal effect; for activity change, negative = inhibition: % is set by controls: 0 for no effect and ±100 for the full control effect
# How it was run: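 GR-coupled readout: 100 nM GR, 1 mM GSH, 0.5 mM NADPH; NADPH fluorescence (ex 340/em 450 nm) read at t=0 and after 15 min RT. GPX4 200 nM, preincubated 30 min with compound; substrate 0.5 mM CHP.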
# [7] = qHTS drug screen for cell cycle checkpoint inhibitors in PARPi-resistant BRCA-mutant ovarian cancer cell lines. (AID 1963452; calls by dose curve); settings: PEO1/OlaR viability, CellTiter-Glo luminescence, 96 h, stronger effect = lower value
# How it was run: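 PEO1, PEO4 and PEO1/OlaR ovarian cancer cells, 600 per well, exposed 96 h at 37C to a dilution series. Viability read by CellTiter-Glo luminescence, normalized to DMSO and empty wells; activity summarized as Z-AUC.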
# [8] = qHTS to identify inhibitors of the type 1 interferon - major histocompatibility complex class I in skeletal muscle: primary screen against the NCATS Mechanism Interrogation Plate v5.0 (MIPE) Libary (AID 1347411);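 note: plate controls were vehicle for no effect and reference inhibitor for full effect; nearly all actives have a fitted effect of over 65% in size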
# How it was run: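 Immortalized human myoblasts (C25cl48) with HiBit knocked into endogenous HLA-B*08:01 were stimulated with 4 ng/ml IFN-beta and given compounds in 11-point 1:3 titration from 46 uM. After 24 h at 37 C, lytic HiBiT luminescence was read.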
# [9] = measured here: PEO1 parental Z-AUC
# Sequence of Phospholipid hydroperoxide glutathione peroxidase GPX4 (Homo sapiens) (P36969 whole entry, looked up): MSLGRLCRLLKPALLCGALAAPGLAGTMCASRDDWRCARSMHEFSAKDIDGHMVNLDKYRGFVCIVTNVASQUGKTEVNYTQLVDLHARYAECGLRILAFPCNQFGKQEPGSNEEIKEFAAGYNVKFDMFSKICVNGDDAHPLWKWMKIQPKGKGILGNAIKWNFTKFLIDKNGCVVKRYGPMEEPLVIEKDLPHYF
# Sequence of Glutathione peroxidase 1 (Homo sapiens) (P07203 whole entry, looked up): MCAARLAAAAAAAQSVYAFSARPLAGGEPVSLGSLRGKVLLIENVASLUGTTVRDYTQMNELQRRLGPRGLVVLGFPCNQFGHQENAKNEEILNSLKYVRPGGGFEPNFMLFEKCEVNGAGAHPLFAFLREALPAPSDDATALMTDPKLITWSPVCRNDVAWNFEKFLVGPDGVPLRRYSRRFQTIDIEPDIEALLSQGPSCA
smiles,measurement,setting,value
CC[C@@H](C)[C@H]1O[C@]2(CC[C@@H]1C)C[C@@H]1C[C@@H](C/C=C(\C)[C@@H](O[C@@H]3C[C@H](OC)[C@H](O[C@H]4C[C@H](OC)[C@@H](O)[C@H](C)O4)[C@H](C)O3)[C@@H](C)/C=C/C=C3\CO[C@@H]4[C@@H](O)C(C)=C[C@@H](C(=O)O1)[C@]34O)O2,Potency,[1],inactive
same,Potency,[2]; HiBiT,27.9 µM (active)
same,Potency,[2]; Viability,31.3 µM (active)
CCN(CC)CCNC(=O)c1c(C)[nH]c(/C=C2/C(=O)Nc3ccc(-c4csc(-c5ccccc5)n4)cc32)c1C,Potency,[3],7.42 µM (active)
same,Potency,[4],5.9 µM (active)
same,Potency,[5],inactive
same,Potency,[6],inactive
same,Z-AUC,[7],0.984 (inactive)
same,Z-AUC,[7]; [9],0.413
same,Z-AUC,[7]; measured here: PEO4 Z-AUC,-0.34
same,Potency,[2]; Viability,24.9 µM (active)
COc1cc(=C2C=c3ccccc3=N2)[nH]/c1=C/c1[nH]c(C)cc1C,Potency,[3],inactive
same,Potency,[5],inactive
same,Z-AUC,[7],0.716 (inactive)
same,Z-AUC,[7]; [9],0.368
same,Z-AUC,[7]; measured here: PEO4 Z-AUC,1.02
same,"activity change, negative = inhibition",[2]; HiBiT,-23.6% (inactive)
same,Potency,[2]; Viability,1.25 µM (active)
CC[C@@H](Oc1cccc(CN(CCCOc2ccc(OC)cc2)c2nc3ccccc3o2)c1)C(=O)O,Potency,[8],inactive
same,Potency,[5],inactive
same,Z-AUC,[7],1.26 (inactive)
same,Z-AUC,[7]; [9],0.312
same,Z-AUC,[7]; measured here: PEO4 Z-AUC,0.341
CO[C@@H]1[C@@H](O)[C@H](O)[C@@H](n2c3c(Cl)cccc3c3c4c(c5c6cccc(Cl)c6[nH]c5c32)C(=O)NC4=O)O[C@H]1CO,Potency,[3],0.934 µM (active)
same,Potency,[4],0.525 µM (active)
same,Potency,[6],inactive
same,Z-AUC,[7],-0.593 (inactive)
same,Z-AUC,[7]; [9],-0.854
same,Z-AUC,[7]; measured here: PEO4 Z-AUC,-0.743
same,Potency,[2]; HiBiT,4.97 µM (active)
same,"activity change, negative = inhibition",[2]; Viability,-21.4% (inactive)
NS(=O)(=O)Oc1ccc2c3c(c(=O)oc2c1)CCCCC3,Potency,[8],inactive
same,Potency,[6],18 µM (active)
same,Z-AUC,[7],0.451 (inactive)
same,Z-AUC,[7]; [9],0.12
same,Z-AUC,[7]; measured here: PEO4 Z-AUC,-0.024
COC1CC(C(=O)c2ccc3c(N)ncc(-c4ccc(-c5cnn(C)c5)cc4)c3n2)C1 (centres undefined),Potency,[3],1.48 µM (active)
same,Potency,[4],0.0417 µM (active)
same,Potency,[5],inactive
same,Potency,[6],inactive
same,Z-AUC,[7],-1.33 (inactive)
same,Z-AUC,[7]; [9],-1.16
same,Z-AUC,[7]; measured here: PEO4 Z-AUC,-1.1
same,"activity change, negative = inhibition",[2]; Viability,4.77% (inactive)
CN(C)CCOc1ccc(-c2nc(-c3ccc4c(c3)CC/C4=N\O)c(-c3ccncc3)[nH]2)cc1,Potency,[3],16.6 µM (active)
same,Potency,[4],10.5 µM (active)
same,Potency,[5],inactive
same,Potency,[6],inactive
same,Z-AUC,[7],-0.892 (inactive)
same,Z-AUC,[7]; [9],-1.12
same,Z-AUC,[7]; measured here: PEO4 Z-AUC,-1.55
same,"activity change, negative = inhibition",[2]; HiBiT,24.4% (inactive)
same,"activity change, negative = inhibition",[2]; Viability,-15.1% (inactive)
Nc1ncc(C(=O)NC2CN(C(=O)C3CC3)C2)c2ccc(-c3cccc(F)c3)nc12,Potency,[8],inactive
same,Potency,[5],inactive
same,Z-AUC,[7],1.21 (inactive)
same,Z-AUC,[7]; [9],0.799
same,Z-AUC,[7]; measured here: PEO4 Z-AUC,0.359
O=c1cc(N2CCOCC2)oc2c(-c3ccc4c(c3)OCCO4)csc12,Potency,[3],0.59 µM (active)
same,Potency,[4],0.59 µM (active)
same,Potency,[5],inactive
same,Potency,[6],inactive
same,Z-AUC,[7],-0.839 (inactive)
same,Z-AUC,[7]; [9],-0.602
same,Z-AUC,[7]; measured here: PEO4 Z-AUC,-0.553
same,Potency,[2]; HiBiT,14 µM (active)
CN1C(=O)N(c2cc(Cl)cc(Cl)c2)C(=O)[C@]12CN(Cc1cc(C(=O)O)cs1)C[C@H]2c1ccc(C#N)cc1,Potency,[8],inactive
same,Potency,[5],inactive
same,Z-AUC,[7],0.948 (inactive)
same,Z-AUC,[7]; [9],1.08
same,Z-AUC,[7]; measured here: PEO4 Z-AUC,0.897
C=CCN(/C=C1\C(=O)O[C@@H](COC)[C@]2(C)C1=C(O)C(=O)C1=C2[C@@H](OC(C)=O)C[C@]2(C)C(=O)CC[C@H]12)CC=C,Potency,[3],10.5 µM (active)
same,Potency,[4],8.33 µM (active)
same,Potency,[5],inactive
same,Potency,[6],inactive
same,Z-AUC,[7],-0.265 (inactive)
same,Z-AUC,[7]; [9],0.0227
same,Z-AUC,[7]; measured here: PEO4 Z-AUC,0.306
same,"activity change, negative = inhibition",[2]; HiBiT,-5.45% (inactive)
C[C@@H]1Cc2c([nH]c3ccccc23)[C@@H](c2c(F)cc(/C=C/C(=O)O)cc2F)N1CC(C)(C)F,Potency,[8],inactive
same,Potency,[5],inactive
same,Z-AUC,[7],-0.309 (inactive)
same,Z-AUC,[7]; [9],-0.682
same,Z-AUC,[7]; measured here: PEO4 Z-AUC,-0.807
O=C1S/C(=C\c2ccc(OCc3cccc(B(O)O)c3)cc2)C(=O)N1Cc1ccc(F)cc1,Potency,[8],inactive
same,Potency,[6],inactive
same,Z-AUC,[7],0.689 (inactive)
same,Z-AUC,[7]; [9],0.417
same,Z-AUC,[7]; measured here: PEO4 Z-AUC,0.814
